Measured values taken from PubChem BioAssay AID2061305 (National Center for Advancing Translational Sciences (NCATS), 2025).
Records with an inconclusive call do not appear. The source made the active and inactive calls. The call rests on the fitted dose curve; in most records, active means well fitted inhibition curve with a large enough effect; inconclusive means small, poorly fitted or top-dose-only effect; inactive means flat fitted curve, though single readings scatter. Where a SMILES comes first, the peptide text is derived from it. [ ]: non-standard residue; d: D form. Dolaproine = CO[C@@H]([C@@H]1CCCN1)[C@@H](C)C(=O)O; Dil = CC[C@H](C)[C@H](NC)[C@@H](CC(=O)O)OC; NMeV = CN[C@H](C(=O)O)C(C)C

Test: Identification of antibody-drug conjugate (ADC) payloads which are substrates of ATP-binding cassette drug efflux transporters: ABCB1-HeLa-KB-3-1 cell line
Conditions: KB-3-1 (HeLa derivative) viability, CellTiter-Glo, 48 h
Description: Antibody-drug conjugates (ADCs) feature an antibody recognizing a specific protein joined to a potent toxic payload. Numerous antibody-drug conjugates have received FDA approval; however, clinical resistance arises. Resistance mechanisms include decreased expression or mutation of the antibody target, impaired payload release, or increased expression of ATP-binding cassette (ABC) efflux transporters associated with multidrug resistance. We therefore sought to characterize the interaction of ABC multidrug transporters with ADC payloads. We performed a high-throughput screen with 27 common ADC payloads using cells lines expressing ABC transporters P-glycoprotein (P-gp, encoded by ABCB1) or ABCG2 (encoded by ABCG2). Confirmatory assays were also performed using cells transfected to express P-gp, ABCG2, or MRP1 (encoded by ABCC1). Several commonly used ADC payloads were substrates of P-gp, including calicheamicin gamma1, monomethyl auristatin E, DM1, and DM4. All the pyrrolobenzodiazepines tested - SJG136, SGD-1882, SG2057, and SG3199 - were substrates of P-gp, ABCG2, and MRP1. […] These findings highlight the risk of transporter-mediated resistance with certain ADC payloads and underscore the importance of selecting payloads that evade ABC transporter recognition in future ADC development.
HEK-293 cells were transfected with empty vector (pcDNA) or vector containing the human ABCB1 (MDR-19), ABCG2 (R-5), or ABCC1 gene (MRP1) and were maintained in EMEM with 2 mg/mL G418 added to maintain transporter expression. The HeLa derivative KB-3-1 and the P-gp overexpressing KB-8-5-11 subline were maintained in DMEM; KB-8-5-11 additionally received 100 ng/mL colchicine. H460 parental cells were obtained from the Division of Cancer Treatment and Diagnosis Tumor Repository, National Cancer Institute at Frederick, MD and were cultured in RPMI. The ABCG2 expressing subline H460 MX20 was generated by selecting H460 cells in 20 nM mitoxantrone. Media in all cases was supplemented with 10% FBS and 1% penicillin-streptomycin. We explored 27 common ADC payloads, in two orthogonal, paired cell line sets-a drug selected and transfected set for each transporter--to identify substrates of the ABC transporters P-gp and ABCG2. Compounds were sourced from Levena Biopharma (San Diego, CA), Selleck Chem (Houston, TX), ChemieTek (Indianapolis, IN), or Microsource Discovery Systems (Gaylordsville, CT). Screening was performed as previously described. Briefly, cells were plated at a density of 500 cells/well in 1536 well plates with compounds added using a 1536-head pin tool (Kalypsys, San Diego CA). Cells were incubated with cytotoxic drugs and processed with CellTiter Glo reagent (Promega, Madison, WI) to determine viability after 48 hours. P-gp substrates were identified by comparing compound activity between paired sets of low-expressing (sensitive) and over-expressing (resistant) cell lines.

| SMILES | Potency |
| --- | --- |
| COC(=O)c1cc2c3c(cc(O)c2[nH]1)N(C(=O)c1cc2cc(OC)c(OC)c(OC)c2[nH]1)CC3CCl (centres undefined) | 0.5 nM (active) |
| CC[C@H](C)[C@@H]([C@@H](CC(=O)N1CCC[C@H]1[C@H](OC)[C@@H](C)C(=O)N[C@@H](Cc1ccccc1)C(=O)O)OC)N(C)C(=O)[C@@H](NC(=O)[C@@H](NC)C(C)C)C(C)C (H-[NMeV]V[Dil][Dolaproine]F-OH) | 66.6 nM (active) |
| CC[C@H](C)[C@@H]([C@H](N)CC(=O)N1CCC[C@H]1[C@H](OC)[C@@H](C)C(=O)N[C@@H](Cc1ccccc1)c1nccs1)N(C)C(=O)[C@@H](NC(=O)[C@@H](NC)C(C)C)C(C)C | 0.1 nM (active) |
| CC[C@H](C)[C@@H]([C@H](N)CC(=O)N1CCC[C@H]1[C@H](OC)[C@@H](C)C(=O)N[C@@H](Cc1ccccc1)c1nccs1)N(C)C(=O)[C@@H](NC(=O)[C@H](C(C)C)N(C)C)C(C)C | 0.0748 nM (active) |
| COc1cc2cc(c1Cl)N(C)C(=O)C[C@H](O)[C@]1(C)O[C@H]1[C@H](C)C1C[C@@](O)(NC(=O)O1)[C@H](OC)/C=C/C=C(\C)C2 | 4720 nM (active) |
| COc1ccc(C2=CN3C(=O)c4cc(OC)c(OCCCOc5cc6c(cc5OC)C(=O)N5C=C(c7ccc(N)cc7)C[C@@H]5C=N6)cc4N=C[C@H]3C2)cc1 | 52.9 nM (active) |
| CCN[C@H]1CO[C@@H](O[C@H]2[C@H](O[C@H]3C#C/C=C\C#C[C@]4(O)CC(=O)C(NC(=O)OC)=C3/C4=C\CSSSC)O[C@H](C)[C@@H](NO[C@H]3C[C@H](O)[C@H](SC(=O)c4c(C)c(I)c(O[C@@H]5O[C@@H](C)[C@H](O)[C@@H](OC)[C@H]5O)c(OC)c4OC)[C@@H](C)O3)[C@@H]2O)C[C@@H]1OC | 1.3 nM (active) |
| COc1cccc2c1C(=O)c1c(O)c3c(c(O)c1C2=O)C[C@@](O)(C(=O)CO)C[C@@H]3O[C@H]1C[C@H]2[C@H](O[C@@H]3[C@@H](OC)OCCN32)[C@H](C)O1 | 0.3 nM (active) |
| CCN(C(C)=O)[C@H]1CO[C@@H](O[C@H]2[C@H](O[C@H]3C#C/C=C\C#C[C@]4(O)CC(=O)C(NC(=O)OC)=C3/C4=C\CSSSC)O[C@H](C)[C@@H](NO[C@H]3C[C@H](O)[C@H](SC(=O)c4c(C)c(I)c(O[C@@H]5O[C@@H](C)[C@H](O)[C@@H](OC)[C@H]5O)c(OC)c4OC)[C@@H](C)O3)[C@@H]2O)C[C@@H]1OC | 8.4 nM (active) |
| CN(C)CCOc1ccc2[nH]c(C(=O)N3C[C@@H](CCl)c4c3cc(O)c3ccccc43)cc2c1 | 0.3 nM (active) |
| CC(C)(C)OC(=O)Nc1ccc2[nH]c(C(=O)N3C[C@@H](CCl)c4c3cc(O)c3ccccc43)cc2c1 | 5.9 nM (active) |
| CCc1c2c(nc3ccc(O)cc13)-c1cc3c(c(=O)n1C2)COC(=O)[C@]3(O)CC | 472 nM (active) |
| CC[C@]1(O)CC2CN(CCc3c([nH]c4ccccc34)[C@@](C(=O)OC)(c3cc4c(cc3OC)N(C)[C@H]3[C@@](O)(C(=O)OC)[C@H](OC(C)=O)[C@]5(CC)C=CCN6CC[C@]43[C@@H]65)C2)C1 (some centres undefined) | 6.7 nM (active) |
| COc1cccc2c1C(=O)c1c(O)c3c(c(O)c1C2=O)C[C@@](O)(C(=O)CO)C[C@@H]3O[C@H]1C[C@H](N)[C@H](O)[C@H](C)O1 | 236 nM (active) |
